# Laboratory results reported in PubChem BioAssay (EPA / NIEHS).
# Inconclusive results are not listed. The source made the active and inactive calls. The calls were made as follows: active = hit-call score of the fitted dose curve at least 0.9, where 1 is the maximum; inconclusive = response in the unintended direction; inactive = score below 0.9.
# Legend:
# [1] = biological target: human Esterase Plasma (ES), BCHE (gene 590) (UniProt P06276); experiment: NVS_ENZ_hES: NovaScreen (NVS) Enzymatic Assay for human Esterase Plasma (ES) (AID 2283157)
# Outline: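 Primary single-concentration screen at 25 uM in duplicate, then concentration-response to a 50 uM top dose. Human plasma esterase activity detected colorimetrically after 0.25 h incubation, with DMSO as baseline.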
# [2] = biological target: human Janus Kinase 2 (Jak2), JAK2 (gene 3717) (UniProt O60674); experiment: NVS_ENZ_hJak2: NovaScreen (NVS) Enzymatic Assay for human Janus Kinase 2 (Jak2) (AID 2283169)
# Outline: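 Single-point duplicate screen at 25 uM, with hits run in concentration series to a 50 uM top dose. Substrate-product separation by mobility shift with fluorescence detection, 1 h post-dosing; DMSO baseline.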
# [3] = biological target: human Ephrin type-A Receptor 1 (EphA1), EPHA1 (gene 2041) (UniProt P21709); experiment: NVS_ENZ_hEphA1: NovaScreen (NVS) Enzymatic Assay for human Ephrin type-A Receptor 1 (EphA1) (AID 2283158);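 also: activity is signal loss versus DMSO meaning EphA1 kinase inhibition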
# Outline: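 Recombinant kinase, fluorescent substrate, mobility-shift separation, fluorescence read at 1 h. Single-point duplicates at 25 uM; hits (e.g., ≥30% inhibition) run singleton concentration-response, max 50 uM. DMSO = negative control/baseline.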
# [4] = biological target: human FYN Proto-Oncogene, Src family Tyrosine Kinase (Fyn), FYN (gene 2534) (UniProt P06241); experiment: NVS_ENZ_hFyn: NovaScreen (NVS) Enzymatic Assay for human FYN Proto-Oncogene, Src family Tyrosine Kinase (Fyn) (AID 2283161)
# Outline: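 Cell-free kinase activity read by fluorescence after mobility-shift separation of substrate and product, 1 h post-dose. Initial single concentration 25 uM in duplicate, then concentration-response follow-up; DMSO baseline.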
# [5] = biological target: Histone deacetylase 3 (Homo sapiens) (UniProt O15379); experiment: NVS_ENZ_hHDAC3: NovaScreen (NVS) Enzymatic Assay for human Histone Deacetylase 3 (HDAC3) (AID 2283163)
# Outline: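 Cell-free enzyme format: loss of fluorescent product after mobility-shift separation, 1 h incubation, recombinant human HDAC3. Single 25 uM duplicate screen first, then concentration series to a 50 uM top for hits; DMSO as baseline.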
# [6] = biological target: human LYN Proto-Oncogene, Src family Tyrosine Kinase (LynA), LYN (gene 4067) (UniProt P07948); experiment: NVS_ENZ_hLynA: NovaScreen (NVS) Enzymatic Assay for human LYN Proto-Oncogene, Src family Tyrosine Kinase (LynA) (AID 2283173)
# Outline: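 Recombinant kinase with fluorescent substrate; product separated from substrate by electrophoretic mobility shift and read 1 h after dosing. Duplicate screen at 25 uM, then concentration-response up to 50 uM; activity scored as signal loss against DMSO.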
# [7] = biological target: Mitogen-activated protein kinase 3 (Homo sapiens) (UniProt P27361); experiment: NVS_ENZ_hMAPK3: NovaScreen (NVS) Enzymatic Assay for human Mitogen-Activated Protein Kinase 3 (MAPK 3) (AID 2283177)
# Outline: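 Chemicals were first tested in duplicate at 25 uM, with hits re-run as concentration series (max 50 uM). Recombinant enzyme activity, measured 1 h post-dose in a cell-free format, was read by fluorescence/mobility shift relative to DMSO.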
# [8] = biological target: human Mitogen- and Stress-activated Protein Kinase-1 (Msk1), RPS6KA5 (gene 9252) (UniProt O75582); experiment: NVS_ENZ_hMsk1: NovaScreen (NVS) Enzymatic Assay for human Mitogen- and Stress-activated Protein Kinase-1 (Msk1) (AID 2283187)
# Outline: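 Chemicals first run in duplicate at 25 uM, with actives followed up in singleton concentration series to 50 uM maximum. Enzyme activity came from substrate/product mobility-shift separation with fluorescence detection after 1 h incubation of the recombinant protein.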
# [9] = biological target: human Phosphodiesterase 4A1 (PDE4A1), PDE4A (gene 5141) (UniProt P27815); experiment: NVS_ENZ_hPDE4A1: NovaScreen (NVS) Enzymatic Assay for human Phosphodiesterase 4A1 (PDE4A1) (AID 2283191)
# Outline: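 Fluorescent substrate turnover by recombinant PDE4A1 read after 1 h by mobility-shift separation. Primary duplicate screen at 25 uM; hits retested in concentration series with a 50 uM maximum, relative to DMSO.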
# [10] = biological target: cAMP-dependent protein kinase catalytic subunit alpha (Homo sapiens) (UniProt P17612); experiment: NVS_ENZ_hPKA: NovaScreen (NVS) Enzymatic Assay for human Protein Kinase A (PKA) (AID 2283192)
# Outline: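 Cell-free kinase activity read by fluorescence after mobility-shift separation of substrate and product, 1 h post-dosing. Single-concentration duplicate screen (25 uM) preceded singleton concentration series (top 50 uM); loss of signal versus DMSO.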
# [11] = biological target: human Elastase, ELANE (gene 1991) (UniProt P08246); experiment: NVS_ENZ_hElastase: NovaScreen (NVS) Enzymatic Assay for human Elastase (AID 2283153)
# Outline: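 Concentration-response to 50 uM max, run singly for chemicals passing a threshold (e.g., 30% inhibition) in a duplicate 25 uM single-point screen. Neutrophil-derived human elastase, absorbance read-out of enzyme activity at 1.5 h; DMSO baseline.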
# [12] = biological target: human Dual Specificity Protein Phosphatase 3 (DUSP3), DUSP3 (gene 1845) (UniProt P51452); experiment: NVS_ENZ_hDUSP3: NovaScreen (NVS) Enzymatic Assay for human Dual Specificity Protein Phosphatase 3 (DUSP3) (AID 2283152);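 also: phosphatase activity of recombinant human DUSP3 on a fluorogenic substrate without cells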
# Outline: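 Cell-free fluorescence-intensity enzyme activity assay with recombinant protein and substrate; loss of signal fitted relative to DMSO baseline. Primary screen in duplicate at 25 uM, actives then run in concentration series; measured 0 h after dosing.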
# [13] = biological target: human c-Jun N-terminal Kinases (JNK2), MAPK9 (gene 5601) (UniProt P45984); experiment: NVS_ENZ_hJNK2: NovaScreen (NVS) Enzymatic Assay for human c-Jun N-terminal Kinases (JNK2) (AID 2283171)
# Outline: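 Chemicals first tested in duplicate at 25 uM, then in singleton concentration series up to 50 uM, against extracted JNK2 enzyme. Activity loss read by fluorescence with mobility-shift separation 1 h post-dose; DMSO baseline.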
# [14] = biological target: human Matrix Metalloproteinase-3 (MMP3), MMP3 (gene 4314) (UniProt P08254); experiment: NVS_ENZ_hMMP3: NovaScreen (NVS) Enzymatic Assay for human Matrix Metalloproteinase-3 (MMP3) (AID 2283185)
# Outline: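 Fluorescent substrate turnover by recombinant MMP3 read after 1 h, signal loss scored against DMSO. Compounds first run in duplicate at 25 uM single dose, then actives confirmed by concentration series.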
# [15] = biological target: human Matrix Metalloproteinase-9 (MMP9), MMP9 (gene 4318) (UniProt P14780); experiment: NVS_ENZ_hMMP9: NovaScreen (NVS) Enzymatic Assay for human Matrix Metalloproteinase-9 (MMP9) (AID 2283190);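 also: cell-free recombinant MMP9 protease activity read by fluorescent substrate signal; active means inhibition seen as loss of fluorescence signal versus DMSO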
# Outline: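 Screening concentration 25 uM, duplicate wells, then dose series for confirmation. Cell-free enzymatic reaction measured by fluorescence intensity 1 h post-dosing; decreased signal versus DMSO taken as activity.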
# [16] = biological target: human Insulin Receptor (InsR), INSR (gene 3643) (UniProt P06213); experiment: NVS_ENZ_hInsR: NovaScreen (NVS) Enzymatic Assay for human Insulin Receptor (InsR) (AID 2283168)
# Outline: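 Cell-free enzyme assay read 1 h post-dose by fluorescence after substrate/product mobility-shift separation. Duplicate 25 uM primary screen, then singleton concentration-response up to 50 uM for compounds passing threshold; loss of signal vs DMSO.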
# [17] = biological target: Collagenase 3 (Homo sapiens) (UniProt P45452); experiment: NVS_ENZ_hMMP13: NovaScreen (NVS) Enzymatic Assay for human Matrix Metalloproteinase-13 (MMP13) (AID 2283182)
# Outline: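 Recombinant MMP13 cleaving fluorescent substrate, cell-free, measured 1 h after dosing. Primary duplicate screen at 25 uM; actives tested in concentration-response up to 50 uM; loss of signal relative to DMSO.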
# [18] = biological target: human Matrix Metalloproteinase-7 (MMP7), MMP7 (gene 4316) (UniProt P09237); experiment: NVS_ENZ_hMMP7: NovaScreen (NVS) Enzymatic Assay for human Matrix Metalloproteinase-7 (MMP7) (AID 2283183)
# Outline: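 Compounds first tested at 25 uM in duplicate, then at up to 50 uM in concentration series if active. Protease activity measured by fluorescence intensity 1 h after dosing, with fitting relative to DMSO.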
# [19] = biological target: human Matrix Metalloproteinase-2 (MMP2), MMP2 (gene 4313) (UniProt P08253); experiment: NVS_ENZ_hMMP2: NovaScreen (NVS) Enzymatic Assay for human Matrix Metalloproteinase-2 (MMP2) (AID 2283184)
# Outline: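 Compounds first screened in duplicate at a single 25 uM, with actives followed up in concentration series. Recombinant human MMP2 cleaves a fluorogenic substrate; fluorescence taken at 1 h, inhibition fitted relative to DMSO.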
# human Phosphodiesterase 4A1 (PDE4A1), PDE4A (gene 5141), sequence (P27815 whole entry, looked up): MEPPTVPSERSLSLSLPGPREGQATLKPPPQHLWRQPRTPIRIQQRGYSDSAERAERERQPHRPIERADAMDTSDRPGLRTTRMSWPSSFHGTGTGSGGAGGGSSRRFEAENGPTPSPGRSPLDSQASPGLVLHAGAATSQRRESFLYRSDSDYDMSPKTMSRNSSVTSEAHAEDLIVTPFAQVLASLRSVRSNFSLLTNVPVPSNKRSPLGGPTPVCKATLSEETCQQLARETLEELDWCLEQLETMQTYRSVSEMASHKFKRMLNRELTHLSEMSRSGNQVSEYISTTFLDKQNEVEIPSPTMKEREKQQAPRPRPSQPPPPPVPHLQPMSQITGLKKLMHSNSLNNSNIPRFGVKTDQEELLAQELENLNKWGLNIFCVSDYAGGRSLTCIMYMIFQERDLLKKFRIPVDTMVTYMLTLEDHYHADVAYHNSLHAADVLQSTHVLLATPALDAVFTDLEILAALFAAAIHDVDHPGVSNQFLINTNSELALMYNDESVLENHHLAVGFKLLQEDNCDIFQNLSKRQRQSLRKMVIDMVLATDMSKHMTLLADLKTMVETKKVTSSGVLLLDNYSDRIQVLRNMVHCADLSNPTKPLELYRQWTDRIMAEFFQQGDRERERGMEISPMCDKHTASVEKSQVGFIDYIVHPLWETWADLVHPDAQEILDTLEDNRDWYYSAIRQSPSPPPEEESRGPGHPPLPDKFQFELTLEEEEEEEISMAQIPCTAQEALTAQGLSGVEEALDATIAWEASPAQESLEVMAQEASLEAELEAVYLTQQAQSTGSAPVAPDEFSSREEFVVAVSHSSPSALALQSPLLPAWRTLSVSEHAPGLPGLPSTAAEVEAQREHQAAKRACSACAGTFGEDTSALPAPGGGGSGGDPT
# human Matrix Metalloproteinase-9 (MMP9), MMP9 (gene 4318), sequence (P14780 whole entry, looked up): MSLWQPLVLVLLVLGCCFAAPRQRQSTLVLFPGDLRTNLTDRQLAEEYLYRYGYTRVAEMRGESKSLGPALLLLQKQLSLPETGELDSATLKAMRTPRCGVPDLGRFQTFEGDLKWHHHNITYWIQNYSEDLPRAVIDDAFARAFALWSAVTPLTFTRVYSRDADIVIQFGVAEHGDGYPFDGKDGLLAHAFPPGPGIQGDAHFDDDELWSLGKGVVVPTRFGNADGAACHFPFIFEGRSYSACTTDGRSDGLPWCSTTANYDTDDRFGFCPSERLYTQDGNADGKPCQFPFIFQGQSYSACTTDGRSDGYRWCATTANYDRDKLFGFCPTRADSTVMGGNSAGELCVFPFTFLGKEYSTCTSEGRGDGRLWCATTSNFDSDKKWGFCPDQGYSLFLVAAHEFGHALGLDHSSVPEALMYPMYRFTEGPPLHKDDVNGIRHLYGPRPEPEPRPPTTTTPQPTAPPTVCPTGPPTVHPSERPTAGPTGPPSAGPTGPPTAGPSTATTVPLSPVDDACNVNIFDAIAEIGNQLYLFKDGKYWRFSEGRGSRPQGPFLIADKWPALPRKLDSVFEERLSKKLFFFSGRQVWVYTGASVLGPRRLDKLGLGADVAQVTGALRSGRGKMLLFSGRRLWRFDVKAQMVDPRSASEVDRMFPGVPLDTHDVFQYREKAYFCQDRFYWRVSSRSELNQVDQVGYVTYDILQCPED
# human Janus Kinase 2 (Jak2), JAK2 (gene 3717), sequence (O60674 whole entry, looked up): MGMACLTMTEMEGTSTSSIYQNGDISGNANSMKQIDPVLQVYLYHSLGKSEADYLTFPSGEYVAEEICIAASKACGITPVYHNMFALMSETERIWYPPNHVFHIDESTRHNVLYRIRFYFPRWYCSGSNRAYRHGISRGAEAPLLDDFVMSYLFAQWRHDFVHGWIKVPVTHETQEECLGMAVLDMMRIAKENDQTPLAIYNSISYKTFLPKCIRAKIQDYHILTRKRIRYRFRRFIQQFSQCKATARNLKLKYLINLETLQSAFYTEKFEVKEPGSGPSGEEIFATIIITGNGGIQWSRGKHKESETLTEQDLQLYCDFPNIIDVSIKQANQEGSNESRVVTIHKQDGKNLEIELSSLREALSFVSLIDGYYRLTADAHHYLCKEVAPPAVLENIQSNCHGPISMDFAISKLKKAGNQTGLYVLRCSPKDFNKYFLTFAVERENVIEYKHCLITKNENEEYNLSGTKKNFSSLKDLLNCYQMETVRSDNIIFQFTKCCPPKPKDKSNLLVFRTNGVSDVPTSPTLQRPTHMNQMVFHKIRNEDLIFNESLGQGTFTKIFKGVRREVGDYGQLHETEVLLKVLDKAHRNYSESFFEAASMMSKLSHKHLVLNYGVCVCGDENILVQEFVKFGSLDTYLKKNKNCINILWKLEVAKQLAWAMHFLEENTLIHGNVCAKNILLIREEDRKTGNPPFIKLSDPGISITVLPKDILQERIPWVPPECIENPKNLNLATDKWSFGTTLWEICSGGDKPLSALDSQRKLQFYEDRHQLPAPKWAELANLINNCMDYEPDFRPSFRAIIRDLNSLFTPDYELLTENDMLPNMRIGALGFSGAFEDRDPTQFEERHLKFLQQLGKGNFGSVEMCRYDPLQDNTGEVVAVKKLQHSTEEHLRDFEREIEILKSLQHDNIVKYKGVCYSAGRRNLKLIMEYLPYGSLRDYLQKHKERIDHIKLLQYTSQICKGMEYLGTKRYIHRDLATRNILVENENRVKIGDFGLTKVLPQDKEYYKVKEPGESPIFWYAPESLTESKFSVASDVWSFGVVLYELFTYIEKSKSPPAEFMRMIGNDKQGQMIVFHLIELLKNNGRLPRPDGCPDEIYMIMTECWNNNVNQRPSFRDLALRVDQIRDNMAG
# human Matrix Metalloproteinase-7 (MMP7), MMP7 (gene 4316), sequence (P09237 whole entry, looked up): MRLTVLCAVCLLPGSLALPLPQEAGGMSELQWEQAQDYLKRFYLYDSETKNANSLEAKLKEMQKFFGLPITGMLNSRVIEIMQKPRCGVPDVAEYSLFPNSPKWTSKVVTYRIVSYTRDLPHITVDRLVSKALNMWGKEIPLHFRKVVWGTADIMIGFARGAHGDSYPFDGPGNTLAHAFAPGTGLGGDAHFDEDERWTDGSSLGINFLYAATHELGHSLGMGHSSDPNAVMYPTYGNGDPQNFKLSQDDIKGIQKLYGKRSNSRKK
# human Esterase Plasma (ES), BCHE (gene 590), sequence (P06276 whole entry, looked up): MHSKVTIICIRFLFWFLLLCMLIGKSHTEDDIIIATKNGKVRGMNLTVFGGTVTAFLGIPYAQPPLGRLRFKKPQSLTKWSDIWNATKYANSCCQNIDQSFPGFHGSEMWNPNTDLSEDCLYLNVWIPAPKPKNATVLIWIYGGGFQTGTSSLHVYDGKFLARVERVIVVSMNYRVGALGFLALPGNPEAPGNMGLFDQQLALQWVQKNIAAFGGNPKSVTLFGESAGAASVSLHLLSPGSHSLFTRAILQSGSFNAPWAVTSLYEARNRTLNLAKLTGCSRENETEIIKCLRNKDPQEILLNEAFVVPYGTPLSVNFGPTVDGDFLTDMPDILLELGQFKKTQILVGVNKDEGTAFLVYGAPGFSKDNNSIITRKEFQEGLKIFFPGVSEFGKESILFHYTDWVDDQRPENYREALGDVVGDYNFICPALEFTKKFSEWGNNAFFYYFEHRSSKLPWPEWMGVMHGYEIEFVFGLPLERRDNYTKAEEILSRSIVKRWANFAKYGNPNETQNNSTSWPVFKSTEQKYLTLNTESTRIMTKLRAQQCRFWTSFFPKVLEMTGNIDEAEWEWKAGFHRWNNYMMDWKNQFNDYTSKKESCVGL
# human LYN Proto-Oncogene, Src family Tyrosine Kinase (LynA), LYN (gene 4067), sequence (P07948 whole entry, looked up): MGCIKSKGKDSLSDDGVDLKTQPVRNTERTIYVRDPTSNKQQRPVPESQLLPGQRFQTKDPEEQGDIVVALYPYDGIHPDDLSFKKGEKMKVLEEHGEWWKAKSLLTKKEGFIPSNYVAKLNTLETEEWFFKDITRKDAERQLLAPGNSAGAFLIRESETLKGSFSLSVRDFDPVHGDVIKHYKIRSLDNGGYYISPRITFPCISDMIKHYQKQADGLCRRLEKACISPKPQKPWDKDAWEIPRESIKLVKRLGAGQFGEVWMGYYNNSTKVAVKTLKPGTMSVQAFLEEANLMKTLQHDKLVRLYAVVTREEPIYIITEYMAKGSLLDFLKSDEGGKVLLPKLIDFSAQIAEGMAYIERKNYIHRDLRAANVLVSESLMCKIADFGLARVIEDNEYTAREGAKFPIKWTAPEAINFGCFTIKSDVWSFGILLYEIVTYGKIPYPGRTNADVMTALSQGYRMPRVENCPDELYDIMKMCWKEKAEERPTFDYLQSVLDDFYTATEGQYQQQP
# Mitogen-activated protein kinase 3 (Homo sapiens), sequence (P27361 whole entry, looked up): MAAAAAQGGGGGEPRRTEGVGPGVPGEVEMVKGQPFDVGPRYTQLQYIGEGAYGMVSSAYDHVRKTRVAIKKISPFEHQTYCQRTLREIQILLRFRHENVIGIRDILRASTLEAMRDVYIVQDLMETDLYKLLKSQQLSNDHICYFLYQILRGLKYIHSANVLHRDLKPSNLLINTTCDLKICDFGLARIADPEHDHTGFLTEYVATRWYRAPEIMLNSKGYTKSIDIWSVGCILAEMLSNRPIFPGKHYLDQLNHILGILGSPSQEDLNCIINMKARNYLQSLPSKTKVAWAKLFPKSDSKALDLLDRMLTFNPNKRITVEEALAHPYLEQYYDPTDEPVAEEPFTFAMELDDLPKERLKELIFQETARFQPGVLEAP
# human FYN Proto-Oncogene, Src family Tyrosine Kinase (Fyn), FYN (gene 2534), sequence (P06241 whole entry, looked up): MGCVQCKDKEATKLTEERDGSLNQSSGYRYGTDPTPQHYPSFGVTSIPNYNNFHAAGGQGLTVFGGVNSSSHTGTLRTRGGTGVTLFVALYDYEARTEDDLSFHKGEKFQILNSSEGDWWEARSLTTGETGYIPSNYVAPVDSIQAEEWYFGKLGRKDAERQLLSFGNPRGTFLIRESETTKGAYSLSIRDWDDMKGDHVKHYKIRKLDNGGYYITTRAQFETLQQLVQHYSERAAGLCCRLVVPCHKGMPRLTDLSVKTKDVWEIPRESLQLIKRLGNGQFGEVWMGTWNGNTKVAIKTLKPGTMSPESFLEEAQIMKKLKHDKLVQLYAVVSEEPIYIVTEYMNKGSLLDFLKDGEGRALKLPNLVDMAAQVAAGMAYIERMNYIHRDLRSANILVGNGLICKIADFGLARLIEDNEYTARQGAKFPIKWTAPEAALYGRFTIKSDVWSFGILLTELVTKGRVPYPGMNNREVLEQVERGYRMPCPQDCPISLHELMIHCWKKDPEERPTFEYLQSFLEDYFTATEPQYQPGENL
smiles,measurement,setting,value
Cc1cc(SC2=C(O)C[C@@](CCc3ccc(N)cc3)(C(C)C)OC2=O)c(C(C)(C)C)cc1CO,AC50,[1],7.01 µM (active)
same,outcome,[2],inactive
CCN(CC)CCOc1ccc(C(=C(Cl)c2ccccc2)c2ccccc2)cc1,outcome,[1],inactive
same,outcome,[3],inactive
same,AC50,[4],33.6 µM (active)
same,AC50,[5],4.17 µM (active)
same,AC50,[6],19.8 µM (active)
CN(C)C(=O)NC1(c2ccccc2)CCN(CCC[C@]2(c3ccc(Cl)c(Cl)c3)CCCN(C(=O)c3ccccc3)C2)CC1,AC50,[1],5.89 µM (active)
same,outcome,[2],inactive
same,outcome,[6],inactive
same,outcome,[7],inactive
same,outcome,[8],inactive
same,outcome,[9],inactive
same,outcome,[10],inactive
CC(C)(O)c1ccc(CNC(=O)c2cccnc2Oc2ccc(F)cc2)cc1,outcome,[11],inactive
same,outcome,[2],inactive
COC(=O)[C@H]1[C@H]2C[C@@H]3c4[nH]c5cc(OC)ccc5c4CCN3C[C@H]2C[C@@H](OC(=O)c2cc(OC)c(OC)c(OC)c2)[C@@H]1OC,AC50,[12],24.6 µM (active)
O=C(O)CC(O)(CC(=O)O)C(=O)O,outcome,[4],inactive
same,outcome,[2],inactive
same,outcome,[13],inactive
same,outcome,[7],inactive
CC(=O)CC(c1ccccc1)c1c(O)c2ccccc2oc1=O (centres undefined),outcome,[10],inactive
CCCCCCCCCCCCCCCCO,outcome,[2],inactive
same,outcome,[13],inactive
O=Cc1ccccc1C=O,AC50,[14],6.96 µM (active)
Nc1nc(Cl)nc2c1ncn2[C@H]1C[C@H](O)[C@@H](CO)O1,AC50,[9],9.18 µM (active)
O=C1CCCCC1,outcome,[7],inactive
O=C(Oc1ccccc1)c1cccc(C(=O)Oc2ccccc2)c1,outcome,[2],inactive
same,outcome,[10],inactive
OCC(O)CO,outcome,[15],inactive
CC(N)=O,outcome,[16],inactive
Nc1nc(=S)c2[nH]cnc2[nH]1,AC50,[17],27.1 µM (active)
same,outcome,[18],inactive
same,AC50,[19],18.8 µM (active)
same,AC50,[15],39.2 µM (active)
C#CC(O)C(CC)CCCC (centres undefined),outcome,[3],inactive
same,outcome,[18],inactive
CC(C)(C)c1ccccc1,AC50,[17],19.4 µM (active)
same,outcome,[10],inactive
O=C(O)c1[nH]n(-c2ccc(S(=O)(=O)O)cc2)c(=O)c1N=Nc1ccc(S(=O)(=O)O)cc1,AC50,[17],23.6 µM (active)
same,AC50,[18],12.3 µM (active)
same,AC50,[14],23.6 µM (active)
NC=O,outcome,[7],inactive
CC(C)NCC(O)c1ccc(O)c(O)c1 (centres undefined),outcome,[2],inactive
same,outcome,[9],inactive
C/C=C/C=C/C(=O)O,AC50,[15],1.24 µM (active)
same,outcome,[9],inactive
O=C1NC(=O)C(c2ccccc2)(c2ccccc2)N1,outcome,[2],inactive
same,outcome,[6],inactive
same,outcome,[9],inactive
S=c1[nH]c2ccccc2s1,outcome,[8],inactive
same,outcome,[10],inactive
CC(C)COC(=O)CCCCC(=O)OCC(C)C,outcome,[2],inactive
O=C(O)c1cccnc1,outcome,[7],inactive
NC(=Nc1ccccc1)Nc1ccccc1,outcome,[7],inactive
COc1ccc(C(=O)Nc2nc3ccccc3c(NCc3ccccc3)c2C#N)cc1,AC50,[9],17.7 µM (active)
c1ccc2occc2c1,outcome,[19],inactive
same,outcome,[15],inactive
C=CCCCCCCCCCCCC,outcome,[7],inactive
